Reference: PubChem BioAssay AID1159580 (chemical genetic matrix, 2015)
Values joined by “and” are separate entries in the source; they are usually repeats but may differ in a detail not shown here. Identical values can stand only once. Out of some 5,500 compounds screened, about 2,000 (36%) were called active. Inconclusive results (about 18%) are left out. Rule as the data show it: active = normalized growth mostly below about 0.91 (no sharp cut-off); inconclusive = no clear call, values can overlap the other calls; inactive = mostly above about 0.92. The list shows a part of the results.

Experiment: chemical genetic growth profiling, strain panel (AID 1159580);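 also: tested at 20 µM; growth read once vehicle control cultures reached saturation at 30 °C; 1 = growth at the plate median or of vehicle wells; lower values mean less growth of the strain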
Conditions: S. cerevisiae deletion strains, growth OD

Measured: normalized growth

CC(=O)OC1CCC23CC1(C)CCC2C(C)(C)CC3OC(C)=O (stereo unspecified)
active: locus YDR392W, strain spt3, active compounds read low 0.528 | locus YNL071W, strain lat1, active compounds read low 0.836 | locus YOR184W, strain ser1, active compounds read low 0.852
inactive: locus YAL021C, strain ccr4, active compounds read low 1.04 | locus YAL026C, strain drs2, active compounds read low 1.02 | locus YAL030W, strain snc1, active compounds read low 0.996 | locus YBL061C, strain skt5, active compounds read low 1.01 | locus YBR009C, strain hhf1, active compounds read low 1.01 | locus YBR021W, strain FUR4, active compounds read low 1.01 | locus YBR023C, strain chs3, active compounds read low 0.981 | locus YBR171W, strain sec66, active compounds read low 0.999 | locus YBR229C, strain ROT2, active compounds read low 0.988 | locus YBR231C, strain swc5, active compounds read low 1.02 | locus YBR279W, strain paf1, active compounds read low 1.04 | locus YCL011C, strain gbp2, active compounds read low 0.995 | locus YCL016C, strain dcc1, active compounds read low 0.978 | locus YCL029C, strain bik1, active compounds read low 1.01 | locus YCL061C, strain MRC1, active compounds read low 1.01 | locus YCL069W, strain vba3, active compounds read low 0.991 | locus YCR088W, strain abp1, active compounds read low 0.992 | locus YDL005C, strain med2, active compounds read low 0.994 | locus YDL035C, strain GPR1, active compounds read low 1.01 | locus YDL040C, strain nat1, active compounds read low 0.999 | locus YDL074C, strain BRE1, active compounds read low 1.01 | locus YDL101C, strain DUN1, active compounds read low 1.04 | locus YDL134C, strain PPH21, active compounds read low 1.02 | locus YDL185W, strain tfp1, active compounds read low 1.03 | locus YDL192W, strain arf1, active compounds read low 0.974 | locus YDR001C, strain nth1, active compounds read low 0.984 | locus YDR069C, strain doa4, active compounds read low 1.01 | locus YDR101C, strain arx1, active compounds read low 0.98 | locus YDR137W, strain rgp1, active compounds read low 0.882 | locus YDR159W, strain sac3, active compounds read low 1.03 | locus YDR162C, strain NBP2, active compounds read low 0.95 | locus YDR195W, strain ref2 1.03 | locus YDR297W, strain sur2, active compounds read low 1.01 | locus YDR318W, strain mcm21, active compounds read low 1 | locus YDR334W, strain swr1, active compounds read low 1.01 | locus YDR335W, strain msn5, active compounds read low 1 | locus YDR388W, active compounds read low 0.989 | locus YDR502C, strain sam2, active compounds read low 1.01 | locus YEL003W, strain gim4, active compounds read low 1.03 | locus YEL037C, strain rad23, active compounds read low 1.01 | locus YEL061C, strain CIN8 (second series), active compounds read low 1 | locus YER015W, strain faa2, active compounds read low 1.02 | locus YER016W, strain bim1, active compounds read low 1 | locus YER110C, active compounds read low 1.03 | locus YER111C, strain swi4, active compounds read low 1.01 | locus YER155C, strain BEM2 (second series), active compounds read low 0.99 | locus YER155C, strain BEM2, active compounds read low 1.02 | locus YER167W, strain BCK2, active compounds read low 0.997 | locus YFR010W, strain ubp6, active compounds read low 1.05 | locus YGL078C, strain dbp3, active compounds read low 1 | locus YGL086W, strain mad1, active compounds read low 0.959 | locus YGL167C, strain pmr1, active compounds read low 0.993 | locus YGL173C, strain kem1, active compounds read low 1.03 | locus YGL227W, strain vid30, active compounds read low 1.01 | locus YGL240W, strain doc1, active compounds read low 1.01 | locus YGL248W, strain PDE1, active compounds read low 1.04 | locus YGL253W, strain hxk2, active compounds read low 1.02 | locus YGR078C, strain PAC10, active compounds read low 0.987 | locus YGR135W, strain pre9, active compounds read low 1.02 | locus YGR252W, strain gcn5, active compounds read low 1.1 | locus YHR013C, strain ard1, active compounds read low 1.01 | locus YHR027C, strain rpn1, active compounds read low 1 | locus YHR030C, strain SLT2, active compounds read low 1.01 | locus YHR079C, strain IRE1 (second series), active compounds read low 0.995 | locus YHR079C, strain IRE1, active compounds read low 1.01 | locus YHR094C, strain hxt1, active compounds read low 0.998 | locus YHR129C, strain ARP1, active compounds read low 1 | locus YHR142W, strain chs7, active compounds read low 0.963 | locus YHR200W, strain rpn10, active compounds read low 0.995 | locus YIL066C, strain RNR3, active compounds read low 0.997 | locus YIL073C, strain SPO22, active compounds read low 0.995 | locus YIL125W, strain kgd1, active compounds read low 0.998 | locus YIR030C, strain dcg1, active compounds read low 0.988 | locus YJL092W, strain hpr5, active compounds read low 1.01 | locus YJL095W, strain BCK1 (second series), active compounds read low 1.01 | locus YJL095W, strain BCK1, active compounds read low 0.969 and 1.04 | locus YJL115W, strain asf1, active compounds read low 1.01 | locus YJL129C, strain trk1, active compounds read low 0.881 | locus YJL134W, strain LCB3, active compounds read low 0.998 | locus YJL154C, strain vps35, active compounds read low 1 | locus YJL164C, strain tpk1, active compounds read low 1.02 | locus YJL166W, strain qcr8, active compounds read low 0.993 | locus YJL168C, strain set2, active compounds read low 0.985 | locus YJL187C, strain SWE1 (second series), active compounds read low 1.07 | locus YJR043C, strain POL32, active compounds read low 1.04 | locus YJR066W, strain TOR1, active compounds read low 0.98 | locus YJR075W, strain HOC1, active compounds read low 0.999 | locus YKL009W, strain mrt4, active compounds read low 0.992 | locus YKL068W, active compounds read low 0.972 | locus YKL085W, strain MDH1 (second series), active compounds read low 0.967 | locus YKL085W, strain MDH1, active compounds read low 0.967 | locus YKL160W, strain elf1, active compounds read low 1 | locus YKR001C, strain vps1, active compounds read low 1.01 | locus YKR026C, strain gcn3, active compounds read low 0.991 | locus YKR091W, strain srl3, active compounds read low 0.981 | locus YLL001W, strain dnm1, active compounds read low 0.995 | locus YLL026W, active compounds read low 1 | locus YLL041C, strain sdh2, active compounds read low 0.994 | locus YLR027C, strain aat2, active compounds read low 1.01 | locus YLR039C, strain RIC1, active compounds read low 0.968 | locus YLR058C, strain SHM2, active compounds read low 1.05 | locus YLR102C, strain apc9, active compounds read low 1.01 | locus YLR113W, strain HOG1, active compounds read low 1 | locus YLR221C, strain rsa3, active compounds read low 1.01 | locus YLR258W, strain gsy2, active compounds read low 1.01 | locus YLR262C, strain YPT6 (second series), active compounds read low 0.961 | locus YLR262C, strain YPT6, active compounds read low 0.929 | locus YLR268W, strain sec22, active compounds read low 0.997 | locus YLR320W, strain mms22, active compounds read low 0.959 | locus YLR342W, strain FKS1 (second series), active compounds read low 1 | locus YLR342W, strain FKS1, active compounds read low 0.988 | locus YLR357W, strain rsc2, active compounds read low 1.07 | locus YLR370C, strain arc18, active compounds read low 1.04 | locus YLR371W, strain rom2, active compounds read low 0.959 | locus YLR384C, strain iki3, active compounds read low 0.997 | locus YLR418C, strain cdc73, active compounds read low 0.904 | locus YML016C, strain PPZ1, active compounds read low 1.02 | locus YML032C, strain rad52, active compounds read low 1.01 | locus YML120C, strain ndi1, active compounds read low 0.965 | locus YML124C, strain tub3, active compounds read low 0.99 | locus YMR058W, strain fet3, active compounds read low 1.03 | locus YMR078C, strain ctf18, active compounds read low 0.991 | locus YMR125W, strain sto1, active compounds read low 1 | locus YMR129W, active compounds read low 1 | locus YMR205C, strain PFK2, active compounds read low 0.924 | locus YMR223W, strain ubp8, active compounds read low 1 | locus YMR231W, strain pep5, active compounds read low 1.02 | locus YMR307W, strain GAS1, active compounds read low 0.976 | locus YNL067W, strain RPL9B, active compounds read low 1.01 | locus YNL153C, strain GIM3, active compounds read low 1.03 | locus YNL183C, strain NPR1, active compounds read low 0.974 | locus YNL209W, strain ssb2, active compounds read low 1.01 | locus YNL233W, strain BNI4, active compounds read low 1.01 | locus YNL248C, strain rpa49, active compounds read low 1.04 | locus YNL250W, strain rad50, active compounds read low 1.03 | locus YNL271C, strain bni1, active compounds read low 0.996 | locus YNL298W, strain CLA4, active compounds read low 1 | locus YNL307C, strain MCK1, active compounds read low 0.943 | locus YNL322C, strain KRE1 (second series), active compounds read low 1.01 | locus YNL322C, strain KRE1, active compounds read low 1 | locus YNR049C, strain mso1, active compounds read low 0.984 | locus YNR052C, strain pop2, active compounds read low 1.01 | locus YOL012C, strain htz1 0.724 | locus YOL147C, strain pex11, active compounds read low 1 | locus YOR001W, strain rrp6, active compounds read low 1.04 | locus YOR061W, strain CKA2, active compounds read low 1.03 | locus YOR069W, strain VPS5, active compounds read low 1.01 | locus YOR070C, strain gyp1, active compounds read low 1.01 | locus YOR080W, strain dia2, active compounds read low 1.02 | locus YOR083W, strain WHI5, active compounds read low 1.02 | locus YOR106W, strain vam3, active compounds read low 1.01 | locus YOR136W, strain idh2, active compounds read low 1.02 | locus YOR144C, strain elg1, active compounds read low 0.993 | locus YOR231W, strain MKK1, active compounds read low 1.04 | locus YOR265W, strain rbl2, active compounds read low 1.02 | locus YOR270C, strain vph1, active compounds read low 0.851 | locus YOR290C, strain snf2, active compounds read low 0.977 | locus YOR316C, strain cot1, active compounds read low 1 | locus YPL051W, strain arl3, active compounds read low 0.994 | locus YPL078C, strain atp4, active compounds read low 0.941 | locus YPL106C, strain sse1, active compounds read low 1.07 | locus YPL240C, strain hsp82, active compounds read low 0.999 | locus YPL256C, strain CLN2, active compounds read low 1.02 | locus YPR119W, strain clb2, active compounds read low 0.988 | locus YPR141C, strain kar3, active compounds read low 0.971 | locus YPR163C, strain tif3, active compounds read low 0.991 | locus YPR167C, strain met16, active compounds read low 0.994 | strain wtn01, active compounds read low 0.985
